Source: PubChem BioAssay
Only some compounds are listed: those with a hit (about 8.8% of all), similar ones and a draw of the others.
HT1080 IDH1KD tx: HT-1080 IDH1 knockdown cell toxicity (counter line). HT-1080 IDH1 knockdown viability, ATP luminescence, 48 h. Potency, µM (highest dose often 46.1 µM), without a hit: at the top dose activity, negative = toxicity, most hits filed as cytotoxic. 2% of 360,000 active;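 also: potency is read from the fitted curve at half-maximal effect; 0% = DMSO wells and -100% = cell-free medium wells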
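Using the IDH1-knockdown HT-1080 line run in the same batch and compound series as the NT line, viability after 48 h at 37 °C was determined by CellTiter-Glo luminescence and expressed as % activity.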
KB-3-1 tox: kills parental KB-3-1 adenocarcinoma cells; KB-3-1 viability, CellTiter-Glo ATP luminescence, 72 h; Potency, µM (highest dose often 46.1 µM), hits mostly cytotoxic; 1.4% of 400,000 active; AID 1347075; also: potency is read from the fitted curve at half-maximal effect; nearly all actives have a fitted effect of over 60% in size
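Here the drug-naive KB-3-1 line serves as comparator for MDR sub-line selectivity; cells received compound titrations, 72 h at 37 °C, then CellTiter-Glo readout.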
IL1B secr inh: blocks inflammasome-driven IL-1 beta release; 4.7% of 360,000 active; AID 743279; activity change, % at 57.5 µM; THP-1 LPS/ATP IL-1B secretion, AlphaLISA, 16 h; active compounds read low; in the data active = activity change below about -50%; inconclusive = mostly about -30% to -49%
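Secreted IL-1B measured by AlphaLISA bead assay after 16 h compound exposure of THP-1 cells; compounds (final up to 57.5 uM) added 1 h before LPS (250 ng/mL) and ATP (1.25 mM) stimulation; lower signal means less secretion.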
KB-V1 MDR tox: KB-V1 MDR subline cytotoxicity. AID 1347076. Potency, µM (doses to about 46.1 µM), actives largely listed as cytotoxic. KB-V1 MDR cells viability, CellTiter-Glo, 72 h. 3.4% of 400,000 active; also: potency is read from the fitted curve at half-maximal effect; nearly all actives have a fitted effect of over 60% in size
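KB-V1 cells (P-gp-expressing MDR subline of KB-3-1) in phenol-red-free DMEM with 10% FBS were exposed to library compounds over a concentration series for 72 h at 37 degrees C. Viability read by CellTiter-Glo luminescence; concentration-effect curves fitted after normalization.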
HT1080-NT tox: kills 2HG-producing HT-1080-NT fibrosarcoma cells; HT-1080-NT fibrosarcoma viability, CellTiter-Glo ATP luminescence, 48 h; Potency, µM (series often up to 46.1 µM), without a hit: top-dose activity, negative = less viability, hits mostly cytotoxic; 1.6% of 360,000 active;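 also: NT is the 2HG producing partner of a matched IDH1 knockdown line; potency is read from the fitted curve at half-maximal effect; 0% = DMSO-treated cells and -100% = media-only wells without cells; nearly all actives have a fitted effect of over 55% in size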
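Luminescent CellTiter-Glo readout after 48 hours of compound exposure at 37 degrees C defined viability of HT-1080-NT cells. Activity was normalized to DMSO wells and cell-free media wells; concentration-response curves were fitted and assigned curve classes.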
Active calls of the source: *; i = inactive; ? = inconclusive; nt = no result given. Unless noted, calls follow the shape of the dose curve; as a rule, active = well fitted curve in the direction sought with a large enough effect; inconclusive = small, poorly fitted or top-dose-only effect, or another doubt; inactive = no such curve, though single readings can be large; an effect the other way counts as inactive or inconclusive. Unless noted, % is scaled to controls: 0 for no effect and ±100 for the full control effect.

SMILES | HT1080 IDH1KD tx | KB-3-1 tox | IL1B secr inh | KB-V1 MDR tox | HT1080-NT tox
Cc1nc(-c2ccccn2)sc1C(=O)Nc1ccc(F)cc1F | 6% | i | 3 | 10µM* | -13%
Cc1cccc(OCCn2c(NC(=O)c3ccco3)nc3ccccc32)c1 | -28% | ? | 13 | 2.3µM* | -18%
O=C(NC1=NCCS1)c1cc(-c2cccnc2)nc2ccccc12 | -20% | i | 1 | ? | -8%
O=Nc1c(O)n(Cc2c(Cl)cccc2Cl)c2ccccc12 | ? | i | ? | i | ?
CN(C)S(=O)(=O)c1ccc(NC(=O)Cn2nc(-c3ccc4c(c3)OCCO4)ccc2=O)cc1 | 6% | ? | 27 | ? | 8%
COC(=O)C1=C(C)N(Cc2ccccc2)C(=NCCc2c[nH]c3ccccc23)N[C@H]1c1cccc(C(F)(F)F)c1 | -19% | ? | -50* | ? | -28%
CCCCC(=O)Nc1cccc(-c2nnc(-c3ccccc3)o2)c1 | ? | i | ? | 18µM* | ?
Cc1cc(C)n(CC(=O)O)n1 | -5% | i | 0 | i | 1%
Cc1ccc(-n2c(C)nnc2SCC(=O)NC2CCCC2)cc1 | -1% | i | -2 | i | 3%
N#C/C(=C(\O)c1cc(Cl)sc1Cl)c1nc2ccccc2[nH]1 | -10% | i | 3 | i | -2%
Cc1ccc(C(=O)CN(Cc2ccccc2)C2=NCCS2)cc1 | 0% | i | ? | 16µM* | 3%
CC(=O)c1ccc(OCc2nnn(CC(=O)O)c2-c2ccccc2)cc1 | 22% | i | -69* | i | -1%
Nc1ccc(C(=O)N/N=C\c2cc(N=Nc3cccc4ccccc34)ccc2O)cc1 | 12µM* | ? | 27 | ? | ?
CCC(=O)N(CCc1ccccc1)Cc1cc2cc3c(cc2[nH]c1=O)OCO3 | -17% | i | ? | ? | -14%
CC1=C(/C=C/C(C)=C/C=C/C(C)=C/C(=O)Nc2ccc(O)cc2)C(C)(C)CCC1 | 16µM* | ? | -77* | ? | 15µM*
Cc1ccc2nc(N3C(=O)CNC3=S)sc2c1 | 16µM* | ? | nt | ? | ?
COc1cc(OC)c(CN2CCCCCCC2)cc1Br | ? | i | -5 | i | 5%
COc1ccc(Br)cc1CN(C)CC(=O)Nc1cc(Cl)ccc1Cl | 23% | i | -19 | 7.3µM* | 2%
Cn1c(SCC(=O)Nc2cccnc2)nnc1-c1ccccc1F | 0% | i | 42 | i | 12%
CS(=O)(=O)N1CCN(c2ccc(NC(=O)c3ccc([N+](=O)[O-])o3)cc2)CC1 | ? | i | -97* | 18µM* | ?
COc1ccc2cc(C(=O)N/N=C/c3sc4ccccc4c3O)ccc2c1 | ? | 13µM* | 1 | 23µM* | ?
CCSc1nnc(NC(=O)c2cccc(S(=O)(=O)N(C)c3ccc(C)cc3)c2)s1 | 22% | i | 0 | 15µM* | 3%
Cc1ccc(OCC(=O)Nc2cccc(S(=O)(=O)N3CCCC3)c2)cc1C | 0% | i | 5 | i | -1%
Cc1ccccc1NC(=O)c1c(C)oc2ccc(O)c(CN3CCC(C)CC3)c12 | nt | i | nt | i | nt
NC1=NC[C@H](c2ccccc2)N1CC1CCCCC1 | 5% | i | -54* | i | -19%
SMILES | HT1080 IDH1KD tx | KB-3-1 tox | IL1B secr inh | KB-V1 MDR tox | HT1080-NT tox
COc1ccc(CC(=O)NCCc2csc(-c3ccc(Cl)cc3)n2)cc1 | nt | i | nt | 0.92µM* | nt
COc1cc(OC)cc(C(=O)NC2CC(C)(C)NC(C)(C)C2)c1 | 10% | i | -4 | i | 1%
O=C(Nc1ccc(Cl)cc1)C1C2C=CC3(O2)C1C(=O)N(CCCN1CCCCC1)C3C(=O)NC1CCCCC1 (stereo unspecified) | 6% | i | 8 | ? | 0%
CCN(CC)C(=O)c1sc2c(c1C)c(=O)n(CCc1ccccc1)c(=O)n2Cc1ccc(F)cc1Cl | nt | i | nt | ? | nt
O=C(Nc1ccc(S(=O)(=O)Nc2ncccn2)cc1)c1cc(=O)c2ccccc2o1 | nt | i | nt | i | nt
N=c1n(CC(=O)c2ccc([N+](=O)[O-])cc2)c2ccccc2n1Cc1ccccc1 | -6% | ? | -106* | ? | 4%
COC(=O)c1ccccc1NC(=O)N1c2ccccc2CC1C (stereo unspecified) | -5% | i | 18 | 23µM* | -8%
CC(=O)NCCNc1nc2cc(-c3cscc3C)sc2c(=O)n1C | -3% | i | 70 | i | 0%
Cc1noc(C)c1COc1cccc(C(=O)OC(C)C(=O)Nc2ccc3c(c2)OCO3)c1 (stereo unspecified) | 5µM* | i | 0 | ? | 10µM*
O=C(COc1ccccc1)Nc1cccc(-c2nc3cc4ccccc4cc3[nH]2)c1 | ? | ? | -85* | 9.2µM* | ?
COC(=O)c1cc(C(=O)c2cccc(Cl)c2Cl)cn1C | 1% | i | 9 | i | 0%
Cn1cc(S(=O)(=O)N2CCCCCC2)cc1C(=O)N1CCN(c2ccccc2F)CC1 | nt | i | nt | i | nt
CCCNC(=O)c1ccccc1NC(=O)c1ccccc1N(C)S(=O)(=O)c1ccc(C)cc1 | ? | 18µM* | -16 | ? | ?
Cc1noc(C)c1CSc1nc2ccccc2c(=O)n1-c1ccccc1 | 9.2µM* | 5.8µM* | -6 | 5.8µM* | ?
O=C(Nc1ccc2c(c1)OCCO2)N1CCN(c2ccc(F)cc2)CC1 | 6% | ? | -6 | 21µM* | 1%
Cc1cc(C(=O)CN2C(=O)C(=O)N(CC(C)C)C2=O)c(C)n1C1CC1 | 1% | i | 0 | 18µM* | 13%
CC(=O)c1cn(CCOc2cc(C)ccc2C)c2ccccc12 | 9.2µM* | ? | 52 | 2.1µM* | ?
CSc1ccccc1NC(=O)C1CC(c2ccccc2Cl)=NO1 (stereo unspecified) | -14% | i | 15 | i | -11%
COc1ccc(OC)c(S(=O)(=O)NCC(c2ccc3c(c2)OCO3)N2CCOCC2)c1 (stereo unspecified) | 0% | i | 2 | i | 0%
COc1ccc(C(=O)NCc2nnc(SCC(=O)N3CCCC3)o2)cc1OC | 14% | nt | -55* | nt | 6%
COc1ccc(NS(=O)(=O)c2cccc(C(=O)NCC(c3ccco3)N(C)C)c2)cc1 (stereo unspecified) | 1% | i | -3 | i | 5%
O=C(Cc1cc(=O)[nH][nH]1)N/N=C/c1c(F)cccc1Cl | -2% | i | -10 | i | 0%
Cn1cccc1C(=O)Nc1nc(-c2ccccn2)cs1 | ? | 10µM* | 71 | ? | ?
CN(C)C(=O)COc1ncnc2scc(-c3ccc(F)cc3)c12 | 20% | i | -12 | i | 2%
CCCS(=O)(=O)c1c(S(=O)(=O)CCC)c2cc(CC)ccn2c1C(=O)c1ccc(Cl)cc1 | nt | i | nt | i | nt
Cc1cccc(Sc2ccc([N+](=O)[O-])cc2[N+](=O)[O-])n1 | 18µM* | i | -171* | i | ?
